Reference: PubChem BioAssay AID652257 (The Scripps Research Institute Molecular Screening Center, 2013)
Where “and” joins values, the source holds several entries; their conditions need not be identical. Equal values may be shown once. In all, about 370,000 compounds went through this assay and about 4,800 (1.3%) were called active. Many of the other results were omitted from the sample, so actives are more common in it than they were. Unmarked numbers belong to inactive results.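 Rule for the calls: active = inhibition above about 21% made by adding two undisclosed values (limit read from the data); inactive = the rest.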

target: Protein arginine N-methyltransferase 1 (Homo sapiens) (UniProt Q99873); experiment: human PRMT1 activity-probe blockers – biochemical, fluorescence polarization, primary screen (AID 652257); conditions: recombinant PRMT1, activity-based probe fluorescence polarization; at 2.79 µM; stronger effect = higher value
Sequence (Q99873 whole entry, looked up): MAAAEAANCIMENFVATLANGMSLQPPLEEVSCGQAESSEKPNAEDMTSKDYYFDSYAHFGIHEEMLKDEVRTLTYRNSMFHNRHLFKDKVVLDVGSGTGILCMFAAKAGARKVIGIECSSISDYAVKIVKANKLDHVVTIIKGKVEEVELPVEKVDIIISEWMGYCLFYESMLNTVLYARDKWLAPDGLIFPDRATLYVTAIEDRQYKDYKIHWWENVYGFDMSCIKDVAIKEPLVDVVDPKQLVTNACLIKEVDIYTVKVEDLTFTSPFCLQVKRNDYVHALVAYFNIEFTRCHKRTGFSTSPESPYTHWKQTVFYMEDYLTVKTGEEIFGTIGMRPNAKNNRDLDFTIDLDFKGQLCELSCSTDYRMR

Row | SMILES | inhibition
1 | S=c1[nH]nc(-c2ccco2)n1/N=C/c1ccc(Br)s1 | 34.3% (active)
2 | CCN(CC)c1ccc2oc(=O)c(C)nc2c1 | 46.6% (active)
3 | Cc1cccnc1NC(=O)Cn1c(=O)oc2ccccc21 | 5.97%
4 | CN1C(=O)c2cccc3c(N)ccc(c23)C1=O | 183% (active)
5 | COc1ccc(NC(=O)C(C)SCc2ccccc2)cc1 (stereo unspecified) | 1.07%
6 | O=C(Nc1cccc(S(=O)(=O)N2CCOCC2)c1)C12CC3CC(CC(C3)C1)C2 | 2.62%
7 | Cc1cc(C)n(-c2nc(O)cc(=O)[nH]2)n1 | -0.2%
8 | COc1cc(C2C(C#N)=C(C)NC3=C2C(=O)CC(C)(C)C3)ccc1O (stereo unspecified) | -0.43%
9 | O=C(CSc1nnc(C2CC2)n1Cc1ccccc1)Nc1cccnc1Cl | 4.21%
10 | COc1cc(C(=S)NC2CCCCC2)ccc1O | 29% (active)
11 | c1ccc2c(c1)CSc1sccc1C2=C1CCNCC1 | -3.7%
12 | CC(C)n1c(-c2ccncc2)n[nH]c1=S | -2.82%
13 | Cc1ccc(NC(=O)c2cc(C)nn2-c2ccccc2)c(C)c1 | -2.87%
14 | Clc1ccccc1CSc1nnc(-c2ccco2)c(-c2ccco2)n1 | 45.8% (active)
15 | Nc1c(C(=O)c2cccs2)sc2nsc(SCCN3CCCCC3)c12 | 25.1% (active)
16 | COc1ccccc1-n1c(SCC(=O)Nc2ccc(Cl)cc2)nc(O)c(Cc2ccccc2)c1=O | 34.5% (active)
17 | CCC(=O)Nc1c(S(=O)(=O)c2ccccc2)c2nc3ccccc3nc2n1Cc1ccccc1 | 0.02%
18 | CCOC(=O)c1ccccc1NC(=O)CSc1nc2c(sc(=S)n2CC)c(=O)[nH]1 | 19%
19 | CC1=CC(C)(C)NC(=S)N1c1ccccc1 | 3.18%
20 | COc1ccc(NC(=O)c2ccc(C#CC(C)(C)O)cc2)cc1 | 25.5% (active)
21 | COc1ccc(C(=O)COC(=O)COc2ccc(C)c(C)c2)cc1 | 29.1% (active)
22 | CN1[C@H](Cc2ccccc2)COc2cccc(N3CCSCC3)c2S1(=O)=O | 6.45%
23 | COc1ccc(C(=O)Nc2c(N)nc(SCC(=O)Nc3ccc(C(C)=O)cc3)[nH]c2=O)cc1 | 0.6%

Row | SMILES | inhibition
24 | COc1ccc(C(=O)CSc2nnc(-c3cnccn3)n2-c2ccc(C)cc2)cc1 | -1.24%
25 | CC1CN(CC(=O)NC(C)c2ccccc2)CC(C)O1 (stereo unspecified) | 0.73%
26 | NC(=O)C1(N2CCCCC2)CCN(C2CC(=O)N(Cc3ccc(N4CCCC4=O)cc3)C2=O)CC1 (stereo unspecified) | 41.5% (active)
27 | Cc1ccc(CN(C)C[C@@H]2OCc3cnnn3CCCC(=O)N([C@@H](C)CO)C[C@H]2C)cc1 | -5.16%
28 | CC(=O)N1CCOc2ccc(S(=O)(=O)N3CCC(C(=O)Nc4ccccc4F)CC3)cc21 | -0.05%
29 | O=C(/C=C/c1cn(-c2ccccc2)nc1-c1ccc2c(c1)OCCO2)NCCCN1CCOCC1 | 3.18%
30 | CCOC(=O)[C@]12CCCC=C1N(Cc1ccc(OC)cc1)C(=O)[C@@H]2CC(=O)NCc1cccs1 | 7.82%
31 | CCOC(=O)[C@]12CCCC=C1N(Cc1ccc(OC)cc1)C(=O)[C@@H]2CC(=O)N1CCOCC1 | -1.02%
32 | O=C(C1CCCN1S(=O)(=O)c1ccccc1)N1CCc2ccccc2C1 (stereo unspecified) | -6.97%
33 | COCCN1C(=O)C(=O)/C(=C(/O)c2ccc(S(=O)(=O)N3CCOCC3)cc2)C1c1ccc(OC)c(OC)c1 (stereo unspecified) | 4.25%
34 | COCC(C)NC(=O)CSc1nc2nn(-c3ccccc3)c(=O)c-2c2n1CCCCC2 (stereo unspecified) | 5.41%
35 | C=CCN1C(=O)[C@@H](CC(=O)NCCCCc2ccccc2)[C@]2(C(=O)OCC)CCCCC/C=C/12 | 1.83%
36 | CC(=O)Nc1cccc(-c2cc(NC=O)c3ncc(-c4ccc(F)c(Cl)c4)n3c2)c1 | 2.68%
37 | C=CCN1C(=O)[C@@H](CC(=O)N2CCN(C(=O)c3ccco3)CC2)[C@]2(C(=O)OC)CCCCC=C12 | 0.68%
38 | N#CCC(=O)N/N=C/c1ccc(SCC(=O)Nc2ccccc2)o1 | 4.99%
39 | CN(C)C(CNC(=O)c1cccc(S(=O)(=O)N2CCc3ccccc3C2)c1)c1ccccc1 (stereo unspecified) | 2.65%
40 | COc1cc(NC(=O)C2=CC(c3ccco3)=NS(=O)(=O)N2C)cc(OC)c1OC | 1.92%
41 | O=C(NC(Cc1c[nH]c2ccccc12)C(=O)O)/C(=C/c1ccco1)NC(=O)c1ccccc1 (stereo unspecified) | 25.5% (active)
42 | COC(=O)[C@@]12CCCCC=C1N(CCc1ccc(Cl)cc1)C(=O)[C@H]2CC(=O)NCc1ccc(OC)c(OC)c1 | 1.14%
43 | CC(=O)N1CCCc2cc(S(=O)(=O)N3CCCC(C(=O)N4CCN(c5cccc(Cl)c5)CC4)C3)ccc21 (stereo unspecified) | -1.42%
44 | O=S(=O)(c1ccc(SCc2ccccc2)nc1)N1CCCCCC1 | -2.5%
45 | CCCCN1CCN(C(=O)c2ccc3c(c2)NC(=O)C(C)(C)O3)CC1 | -4.36%
46 | Cc1cc(NC(=O)CSCC(=O)NC(C)c2ccccc2)no1 (stereo unspecified) | -1.57%

Row | SMILES | inhibition
47 | CN=C1SC(C(=O)O)CC(=O)N1C (stereo unspecified) | 0.87%
48 | O=C(O)CCC(=O)N(Cc1ccccc1)Cc1ccccc1 | -4.57%
49 | O=C(c1cc(-c2ccco2)nc2ccccc12)N(Cc1nnc(-c2ccc(Cl)cc2)o1)C1CC1 | 22.5% (active)
50 | COc1cccc(CNC(=O)C2CCCN(c3nc4ccccc4o3)C2)c1OC (stereo unspecified) | -1.5%
51 | CCOC(=O)[C@]12CCCC=C1N(CCCOC)C(=O)[C@@H]2CC(=O)N1CCOCC1 | -11.2%
52 | Cc1ccc(C2=CCN(C)C(=O)N2c2ccc(Cl)cc2)cc1 | 1.54%
53 | CNc1cncc(-c2ccc(NS(C)(=O)=O)cc2)n1 | 4.53%
54 | COc1nc(NCc2ccc(Cl)cc2)nc(OC)n1 | -0.93%
55 | CC(C)c1ccc(NC2CCCN(C(=O)c3ccncc3)C2)cc1 (stereo unspecified) | 5.83%
56 | C=C1C(C(C)C)N(C)C2=NC(c3ccccc3)CC(=O)N12 (stereo unspecified) | -3.21%
57 | CN(C)S(=O)(=O)c1ccc(NC(=O)COC(=O)c2n[nH]c3ccccc23)cc1 | -3.56%
58 | Cc1ccc(-c2nc(C3CCCN(S(=O)(=O)c4ccc(Br)s4)C3)no2)cc1 (stereo unspecified) | 3.15%
59 | CCN(CC)C(=O)CC[C@@H]1CC[C@]2(CCCN(S(=O)(=O)C3CCCCC3)C2)O1 | 8.38%
60 | CC(C)N1CCCCC(NC(=O)C(C)(C)C)C1=O (stereo unspecified) | -1.77%
61 | CC(C)N1CCCCC(NC(=O)c2ccc3ccccc3c2)C1=O (stereo unspecified) | 1.16%
62 | CCO/C([O-])=N/c1c[n+](N2CCOCC2)no1 | -1.72% and 4.84%
63 | COc1c(C(=O)N2CCCC2)ccc2ccccc12 | 1.75%
64 | COc1ccc(C#CCNCc2ccc(OC)cc2OC)cc1 | 0.44%
65 | O=C(COC(=O)Cn1cnc2ccccc2c1=O)NCC12CC3CC(CC(C3)C1)C2 | -1.36%
66 | COc1ccc([C@H]2N[C@]3(CCCN(CC4CCCCC4)C3=O)[C@H]3C(=O)N(C)C(=O)[C@@H]23)cc1 | 5.33%
67 | Cc1cc(C(=O)NN=C/C=C/c2ccco2)n[nH]1 | 39.4% (active)
68 | CC1CCN(C(=S)c2ccc(-c3ccc(Cl)cc3Cl)o2)CC1 | 31.8% (active)
69 | O=S(=O)(c1ccccc1)N1CCC(c2nc3ccccc3o2)CC1 | -3.15%

Row | SMILES | inhibition
70 | O=C1CC(c2ccc3c(c2)OCO3)N=C2N(CC3CC3)C/C(=C/c3ccccc3)N12 (stereo unspecified) | -0.31%
71 | COC(=O)[C@]12C[C@H](CC(=O)N3CCOCC3)C(=O)N(Cc3ccc(Cl)cc3Cl)C1=C[C@H](COCc1ccccc1)O[C@@H]2C | 2.19%
72 | Cc1ccc(-n2c(N)c(C(=O)N3CCOCC3)sc2=S)c(C)c1 | 2.33%
73 | CCC(C(=O)NCc1cccnc1)n1nc(C)c2sc3ccccc3c2c1=O (stereo unspecified) | 3.72%
74 | CC(C)CCC(=O)Nc1cc(S(=O)(=O)N2CCOCC2)ccc1N1CCCC1 | -0.42%
75 | O=C(C[C@H]1C[C@H](C(=O)N2CCOCC2)[C@@]2(CCC3CCCC3)c3[nH]c4ccc(Cl)cc4c3CCN2C1=O)NCc1ccco1 | -5.92%
76 | Cc1ccc(SC(CC(=O)c2ccc(C(C)(C)C)cc2)C(=O)O)cc1 (stereo unspecified) | 75.6% (active)
77 | CCOc1ccc2[nH]c(=S)sc2c1 | 10.4%
78 | Cc1nc(CNc2ncnc3ccc(-c4ccc5c(c4)OCO5)cc23)cs1 | 6.73%
79 | CCOc1ccc(N(CC(=O)Nc2c(C)n(C)n(-c3ccccc3)c2=O)S(=O)(=O)c2ccc(Cl)s2)cc1 | -5.48%
80 | O=C1Nc2ccccc2OC1CC(=O)N1CCCCCCC1 (stereo unspecified) | 1.11%
81 | O=C(COC(=O)c1ccccc1SCC(=O)N1CCCC1)Nc1ccccc1OC(F)F | 2.04%
82 | CCCC(C(=O)NCc1ccco1)N(C(=O)CNS(=O)(=O)c1ccccc1)C1CCCC1 (stereo unspecified) | -1.78%
83 | Cc1cc(NC(=O)C(C)SCC(=O)Nc2ccccc2N2CCCCC2)no1 (stereo unspecified) | -2.38%
84 | COC(=O)/C=C\C(=O)Nc1cccc([N+](=O)[O-])c1 | 91.7% (active)
85 | CCOC(=O)c1cc2n(c1N)-c1ccccc1C2=O | 29.4% (active)
86 | COc1ccc(Nc2nc(-c3cccnc3)nc3ccccc23)cn1 | 25.2% (active)
87 | COC(=O)C1(CCSC)NC(c2ccc(OC)cc2OC)C2C(=O)N(c3cccc(C(C)=O)c3)C(=O)C21 (stereo unspecified) | -3.15%
88 | CC(=O)OC12CCCN(C1)/C(=C/c1ccncc1)C2 (stereo unspecified) | -0.73%
89 | Oc1ccc2ccc3cccc[n+]3c2c1 | 187% (active)
90 | COC(=O)C1CN(CC(C)C)CCS(=O)(=O)N1Cc1ccc(C)cc1 (stereo unspecified) | 6.76%
91 | CCN(C(=O)CSc1nnc(-c2ccc(OC(F)F)cc2)n1N)C1CCS(=O)(=O)C1 (stereo unspecified) | -3.24%
